Reference: PubChem BioAssay AID1986 (Sanford-Burnham Center for Chemical Genomics, 2009)
In all, about 290,000 compounds went through this assay and about 890 (0.31%) were called active. No stated cut-off is given here; in the data, active means inhibition mostly above about 52% (no sharp cut-off); inactive means mostly below about 76%. The entries come from a sample that favours actives as a whole.

Assay: cell-free HIV fusion peptide-binding blockers – biochemical, uHTS, fluorescence dequenching, primary screen (AID 1986)
Conditions: 30 min, stronger effect = higher value
[1] = measured here: repeat confirmation average inhibition, at 18.6 µM

Structure (SMILES)	inhibition (at 20 µM)	inhibition [1] [%]
N#Cc1c(N)sc(=S)c2c1CCCC2	0% (inactive)	–
O=C(/C=C/c1ccco1)Nc1cccnc1Cl	7.4% (inactive)	–
COC(=O)c1cccc(Cn2nnc3ccccc3c2=O)c1	0.9% (inactive)	–
Cc1ccc(-n2cccc2/C=C2\C(=N)N3N=C(C(C)C)SC3=NC2=O)cc1	49.5% (inactive)	–
COc1cc(/C=C2\SC(=Nc3ccccc3)N(Cc3ccco3)C2=O)ccc1OC(C)C(=O)O (stereo not drawn)	34.6% (inactive)	–
O=C1NC(=S)N(C(=O)c2ccc(F)cc2)/C1=C/c1ccccc1	79% (inactive)	19.2
COC(=O)[C@H](CCSC)NC(=O)NCCC1=CCCCC1	0.8% (inactive)	–
CCOC(=O)CC1C(=O)NCCN1c1nc2c(C)cccn2c(=O)c1/C=C1\SC(=S)N(C(C)CC)C1=O (stereo not drawn)	137% (inactive)	–
CN(C)n1cnc2ccsc2c1=O	1.1% (inactive)	–
Cc1c(Br)c(O)c(Br)c(O)c1/C=N/n1c(-c2ccccc2)n[nH]c1=S	62.9% (inactive)	47.6
O=Cc1ccc(-c2cccc(C(=O)O)c2)o1	2.4% (inactive)	–
O=S(=O)([N-]c1nc2ccccc2nc1-[n+]1ccc(Cc2ccccc2)cc1)c1ccc(Br)s1	12.8% (inactive)	–
COC(=O)c1cc(O)c(O)c(O)c1	11% (inactive)	–
COc1ccc(OC)c(NC(=O)CN(C)S(=O)(=O)c2ccc3nc(C)sc3c2)c1	-0.6% (inactive)	–
COc1ccccc1/C=C/C=C1\Oc2c(ccc(O)c2CN(C)C)C1=O	146% (inactive)	–
O=C1NC(=S)S/C1=C\c1ccc(SCc2ccco2)o1	53.5% (active)	–
N=c1c(S(=O)(=O)c2ccc(Cl)cc2)cc2c(=O)n3ccccc3nc2n1CCc1ccccc1	84.1% (active)	74.9
Clc1ccccc1Cn1c(/C=C/c2ccco2)nc2ccccc21	54.5% (inactive)	0.3
COc1cc(COCC(O)CN2CCOCC2)cc(OC)c1OC (stereo not drawn)	-2.1% (inactive)	–
CCOc1cc([N+](=O)[O-])cc2c1C(=O)Nc1ccccc1O2	104% (active)	57.4
COc1ccc([N+](=O)[O-])cc1/C=N/NC(=O)/C(=C\c1cccs1)NC(=O)c1ccccc1	-1.3% (inactive)	–
O=C(O)CN1C(=O)/C(=C\c2cc([N+](=O)[O-])ccc2OCc2ccccc2Cl)SC1=S	68.9% (active)	–
Cc1ccccc1OCc1nc(-c2ccc(-n3cccc3)cc2)no1	3.2% (inactive)	–
CCOC(=O)c1c(C)[nH]c(C(=O)COC(=O)CCSc2ccccc2)c1C	0.3% (inactive)	–
O=C(Nc1cc(C(=O)N2CCCC2)ccc1N1CCCC1)c1ccccc1F	2.6% (inactive)	–

Structure (SMILES)	inhibition (at 20 µM)	inhibition [1] [%]
Cc1ccc(S(=O)(=O)/N=C2/NC(=O)/C(=C\c3cc(Br)cc(Br)c3O)S2)cc1	94.7% (active)	132
Brc1ccc(/C=C/C=N/Nc2nc3ccccc3s2)cc1	-4.3% (inactive)	–
Cc1c(NC(=O)c2cccs2)c(=O)n(-c2ccccc2)n1C	-1.2% (inactive)	–
CC(C)NC(=O)/C(C#N)=C\c1ccc(N(C)C)o1	78.6% (active)	59.9
Cc1ccc(Nc2nc(N)c([N+](=O)[O-])c(N3CCOCC3)n2)cc1	-3.1% (inactive)	–
CCCN1C(=O)/C(=C/c2c(NCCCOCC)nc3c(C)cccn3c2=O)SC1=S	8.4% (inactive)	–
CN(C)C(=O)CSc1nnc(Cc2ccccc2)n1CC1CCCO1 (stereo not drawn)	-1.3% (inactive)	–
Clc1ccc(/C=N/NC2=Nc3cccc4cccc2c34)cc1	43.5% (inactive)	–
O=C(OCc1cncs1)c1cccs1	0% (inactive)	–
Cc1cc(-c2csc(NC(=O)c3ccc(C#N)cc3)n2)c(C)n1Cc1ccccc1	15.9% (inactive)	–
O=C(O)c1cccc(Cn2c(Cl)c(/C=N/NC(=O)c3ccccc3Cl)sc2=O)c1	6.2% (inactive)	–
CN1CC=C2C(C#N)=C(N)C(C#N)(C#N)[C@H](c3ccoc3)[C@H]2C1	0.3% (inactive)	–
CSc1nc(=O)n2cccc(C)c2n1	3.1% (inactive)	–
O=C(O)CCCN1C(=O)/C(=C/C=C/c2ccco2)SC1=S	55.6% (inactive)	27.4
O=C(/C=C/c1ccco1)Nc1ccccc1C(=O)O	58.3% (inactive)	24.2
CN(Cc1nccn1C)C(=O)CC1C(=O)NCCN1Cc1ccc(F)cc1Cl (stereo not drawn)	-0.5% (inactive)	–
C/C(CC(=O)Nc1ccc(Cl)c(C(F)(F)F)c1)=N\NC(=O)c1cccc(O)c1	4.2% (inactive)	–
Cc1nonc1NC(=O)CSc1cn[nH]n1	-0.1% (inactive)	–
COc1ccc2nc(NC(=O)Cn3cnc4c(=O)n(C)c(=O)n(C)c43)sc2c1	4% (inactive)	–
O=C1CC(c2ccccc2)=NN1c1nc(-c2ccccc2)cs1	58% (active)	–
Cc1cc(-c2ccccc2)n2ncnc2n1	0.4% (inactive)	–
O=C1NN(c2ccccc2)C(=O)/C1=C/c1ccc(Sc2cccc3ccccc23)o1	71.8% (active)	–
O=[N+]([O-])c1cc(/C=N\Nc2nccs2)ccc1O	71.1% (active)	–
Cc1[nH]c2ccccc2c1/C=C/c1cc[n+](C)cc1	144% (inactive)	–
C=Cc1ccc(C(=O)NC2CCCN(Cc3ccccc3F)C2)cc1 (stereo not drawn)	1.1% (inactive)	–

Structure (SMILES)	inhibition (at 20 µM)	inhibition [1] [%]
Cc1cc2c(cc1S(=O)(=O)N(C)Cc1ccccc1)OCC(=O)N2	-2% (inactive)	–
CN(C)S(=O)(=O)c1cccc(-n2sc3ccccc3c2=O)c1	-1.2% (inactive)	–
COc1cc(/C=C2\C(=O)NN(c3ccccc3)C2=O)cc([N+](=O)[O-])c1O	32.8% (inactive)	–
Cc1ccc(N=C2NC(=O)/C(=C\c3cccs3)S2)cc1C	1.6% (inactive)	–
CCOC(=O)/C(C#N)=C\c1ccc(N2CCN(C/C=C/c3ccccc3)CC2)cc1	117% (active)	–
CCn1ncc(Cl)c1C(=O)Nc1cc([N+](=O)[O-])ccc1OC	0.4% (inactive)	–
O=C1NC(=S)S/C1=C\C=C\c1ccc([N+](=O)[O-])o1	56.6% (active)	–
CCOC(=O)c1ccc(NC(=S)NCC(O)c2ccccc2)cc1 (stereo not drawn)	8.7% (inactive)	–
O=C1OC(c2cccs2)=N/C1=C\c1ccc(-c2cccc(Cl)c2)o1	55.7% (inactive)	21.2
O=C(O)c1cccc(Cn2c(Cl)c(/C=N/NC(=O)c3ccccc3O)sc2=O)c1	28.1% (inactive)	–
O=C(NCCSCc1c(F)cccc1Cl)c1ccco1	-1.3% (inactive)	–
COc1cc(-c2ccc(Nc3ccccc3C(=O)O)c(OC)c2)ccc1Nc1ccccc1C(=O)O	61% (active)	–
O=C(CC1Nc2cccc3cccc(c23)NC1=O)Nc1ccc(F)cc1 (stereo not drawn)	59.6% (inactive)	-0.8
CCCCN(CCCC)C(=O)c1cc2ccccc2c(=O)o1	-1.7% (inactive)	–
CCCCCC/C(C)=C1/SC(=S)NC1=O	24.4% (inactive)	–
COC(=O)c1c(C(=O)NCc2ccccc2)ncn1CC(O)COc1ccccc1 (stereo not drawn)	-0.4% (inactive)	–
COc1ccccc1-c1c(C(F)(F)F)oc2cc(OCC(=O)Nc3ccccc3C(F)(F)F)ccc2c1=O	3.1% (inactive)	–
C=C1CCN([C@@H](C)C(=O)OCc2cccc(C)c2)S(=O)(=O)c2ccccc21	1.3% (inactive)	–
CN1CC=C2C(C#N)=C(N)C(C#N)(C#N)[C@H](c3cccc(Cl)c3)C2C1 (stereo partly drawn)	25.6% (inactive)	–
CN1C2C=C(N(CCc3ccccc3)C(=O)c3ccc(Cl)cc3)CC1CC2 (stereo not drawn)	-0.4% (inactive)	–
O=C(N/N=C/c1cccc([N+](=O)[O-])c1)c1cc(-c2ccc3c4c(cccc24)CC3)n[nH]1	-6.3% (inactive)	–
CC1=NN(c2ccccc2)C(=O)/C1=C\c1c(C)[nH]n(-c2ccccc2)c1=O	-0.3% (inactive)	–
CC1=C(C#N)c2nc(N)c(C#N)c(C)c2/C1=C\c1ccc(C)cc1	15.6% (inactive)	–
CCOC(=O)c1cc(CC)sc1NC(=O)COc1ccc2c(C)cc(=O)oc2c1	-0.1% (inactive)	–
CSc1ncc(CN2CCCC(C(=O)c3ccc(C(C)(C)C)cc3)C2)cn1 (stereo not drawn)	2.1% (inactive)	–

Structure (SMILES)	inhibition (at 20 µM)	inhibition [1] [%]
CCNc1nc(NC(C)C)nc(SCCOC(=O)c2ccccc2)n1	2.3% (inactive)	–
N#C/C(=C/c1ccc(-c2ccc(Br)cc2)o1)C(=O)NC1CCCCC1	3.7% (inactive)	–
O=C(O)CCCCC1CCSS1 (stereo not drawn)	63.2% (active)	–
CC[C@@H](C(=O)[C@@H](C)[C@@H](O)[C@H](C)CCc1ccc(C)c(O)c1C(=O)O)[C@H]1O[C@](CC)([C@H]2CC[C@](O)(CC)[C@H](C)O2)C[C@@H]1C	56.3% (active)	–
Cn1c(CCN2CCCCC2)nc2cc(NC(=O)NC3CCCCC3)ccc21	53.5% (inactive)	1.9
CCOc1cc(/C=C2\SC(=Nc3ccccc3)N(c3ccccc3)C2=O)ccc1OCC(=O)O	58.9% (active)	–
CCC1(C)Cc2c(sc(NC(=S)NC(=O)c3ccccc3)c2C#N)CO1 (stereo not drawn)	-2.1% (inactive)	–
Cc1ccc(-c2cc(-c3ccco3)c3c(N)c(C(=O)NN)oc3n2)cc1	60.5% (inactive)	7.9
CC(C)OCCCNC(=O)NC12CC3CC(CC(C3)C1)C2	1.1% (inactive)	–
NC(=O)c1c(NC(=O)c2ccccc2F)sc2c1CCCC2	-0.3% (inactive)	–
CCN1CC=C2C(C#N)=C(N)C(C#N)(C#N)[C@H](c3cccc(OC)c3OC)[C@H]2C1	61.5% (active)	–
O=C(/C=C/c1ccccc1)NCCSCc1ccccc1Cl	-2.6% (inactive)	–
O=C(O)CN1C(=O)/C(=C/c2ccc(N3CCCCC3)o2)SC1=S	7.4% (inactive)	–
CC1=Nc2nc(N3CCCCC3)c(C#N)c3c4c(nc(c23)N1)N(c1ccc(C(C)C)cc1)C(=O)C4	63.9% (active)	–
COc1ccccc1N=Nc1c(O)[nH]c2ccc(Br)cc12	74.7% (active)	70.2
COc1ccc(-c2cc(CCCC(=O)N3CCN(c4ccc(OC)cc4)CC3)no2)cc1	-1.3% (inactive)	–
COc1ccc(CCNS(=O)(=O)c2cccc3nsnc23)cc1OC	0.3% (inactive)	–
N#C/C(=C/c1ccc(-c2ccccc2)o1)c1nc(-c2cccs2)cs1	62.6% (active)	–
O=C(Nc1cccc(C(=O)Nc2ccc(Cl)cn2)c1)c1ccccc1	7.8% (inactive)	–
O=C(N/N=C/c1c(F)c(F)c(F)c(F)c1F)c1cccc(S(=O)(=O)N2CCOCC2)c1	0.1% (inactive)	–
O=S(=O)(Nc1ccc(-c2csc(-c3ccccc3)n2)cc1)c1ccc(F)cc1	0% (inactive)	–
CC(Sc1ccccc1)C(=O)NCCc1ccccc1 (stereo not drawn)	0.1% (inactive)	–
O=C(O)c1ccc2c(c1)C1C=CCC1C(c1ccncc1)N2 (stereo not drawn)	24.6% (inactive)	–
COc1ccc(CNC(=O)[C@@H](NC(=O)C2CCN(C(=O)[C@@H](N)Cc3ccccc3)CC2)C(C)C)cc1	-1.9% (inactive)	–
